Compounds with a hit are over-represented: about 2.6% of the library has one in this group of screens.
KKLEB tox – cytotoxicity in KKLEB CF airway cells, primary screen, cytotoxicity control for CF NF-kB inhibitor project, cell-based, uHTS, fluorescence assay plates | AID 602141, 2011 | 360,000 compounds, 0.36% hits | KKLEB CF airway cells viability, ATPlite luminescence, overnight; hits give low values; cells stimulated with P. aeruginosa culture filtrate | activity change (cytotoxicity), % at 5 µM;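 active = corrected activity change at or below -50% at 5 µM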
CF NFkB block – inhibitors of PAF-induced NF-kB signaling, primary screen, cell-based, GFP fluorescence, uHTS. KKLEB NF-kB-GFP reporter, GFP fluorescence overnight. 360,000 compounds, 0.86% hits. inhibition, % at 5 µM;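 active = at least 50% inhibition at 5 µM, scaled per plate between neutral and stimulator controls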;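 note: PAF is a Pseudomonas aeruginosa culture filtrate used as stimulus; plate controls were PAF-stimulated DMSO wells for no effect and unstimulated DMSO wells for full effect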
TWEAK Fn14 block – inhibitors of TWEAK-Fn14 signaling, primary screen, luciferase reporter cells, uHTS | TWEAK-stimulated Fn14 reporter cells, luciferase luminescence, 8 h | inhibition, % at 10 µM | 360,000 compounds, 2% hits | AID 1159606, 2016; in the data active = inhibition above about 50%
EWS-Fli inh – EWS/Fli-driven NR0B1 reporter inhibitors, primary screen, A673 cells, NR0B1 luciferase, luminescence, MLPCN library. viability-normalised. inhibition, % at 12.6 µM. 350,000 compounds, 0.67% hits. AID 651661, 2012;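 active = mean inhibition of at least 50% after viability correction, with every replicate also passing that limit; inconclusive = mean reaches 50% but only one of two replicates passes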;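 note: firefly luciferase signal divided by Alamar Blue viability fluorescence both relative to DMSO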
LGR2 inh – inhibitors of bursicon-induced LGR2 CRE-luciferase signal, primary screen, cell-based, HEK293, CRE-luciferase reporter, bursicon stimulation; Drosophila bursicon receptor LGR2 (rickets); bursicon-stimulated, 4 h; inhibition, % at 9.99 µM; 380,000 compounds, 0.35% hits;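 active = drop in luminescence signal, shown as inhibition above about 50% in the replicate tests, limit read from the data, passing the limit was not always enough; inconclusive = probably only some replicates passing the limit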;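 note: agonist challenge used bursicon conditioned medium at about half maximal strength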
TROY signal inh – inhibitors of TROY-driven NF-kB signaling, primary screen, Q293 LMP1-TROYcd cells, NF-kB luciferase, uHTS; Q293 LMP1-TROYcd NF-kB luciferase reporter, 4 h; inhibition, % at 10 µM; 360,000 compounds, 0.98% hits;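 active = compounds whose plate-normalised and pattern-corrected inhibition of the luciferase reporter signal at the single screening dose is 50% or more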
An asterisk follows results filed as active; ? = inconclusive; / = no result given.

SMILES | KKLEB tox | CF NFkB block | TWEAK Fn14 block | EWS-Fli inh | LGR2 inh | TROY signal inh
COc1cccc(C(=O)Nc2ccc3c(c2)OC[C@@H](C)N(CCc2ccccc2)C[C@@H](C)[C@H](OC)CN(C)C3=O)c1 | / | / | / | -1 | -4 | /
Nc1ccc(-c2nc3cc([N+](=O)[O-])ccc3o2)cc1 | 18 | -59 | -19 | -87 | -76 | -30
CCCCCCCCCCOC(=O)Cn1c(COc2ccccc2)[n+](C)c2ccccc21 | -62* | 71* | 70* | 29 | 12 | 43
O=C(O)c1[nH]c2ccc(Cl)cc2c1CC(=O)N1CCN(C(=O)c2ccco2)CC1 | 9 | 5 | -7 | / | / | -1
Cc1cc(C)c(O)c(-c2n[nH]c3c2C(c2cccc(O)c2)N(Cc2ccco2)C3=O)c1 (stereo unspecified) | 13 | 6 | 17 | 15 | -3 | 60*
CC1(C(=O)NCc2ccccc2)Cc2c(-c3ccccc3)ccnc2O1 (stereo unspecified) | -9 | -11 | 3 | 59* | -6 | -1
COc1ccc(-c2cc(C(F)(F)F)nc(SCC(=O)N3CCOCC3)n2)cc1OC | -10 | 16 | -18 | / | -15 | -13
Cc1cc(C(=O)Cn2nnc3ccccc3c2=O)c(C)n1-c1ccccc1F | -33 | -2 | 73* | / | ? | 82*
CC(=O)Nc1cccc(-c2ccnc3c2CC(C(=O)NCCc2ccccc2)O3)c1 (stereo unspecified) | -16 | 22 | 27 | 55* | -7 | 15
CC(C)C(Cl)=NOC(=O)Nc1ccc(S(N)(=O)=O)cc1 | -7 | 41 | 56* | 23 | 16 | -17
COCCn1c(SCC(=O)c2ccc3c(c2)OCCO3)nnc1-c1ccoc1C | -1 | 10 | 10 | / | / | 15
Cc1cccc(OCC(=O)Nc2nc3ccc([N+](=O)[O-])cc3s2)c1 | -7 | 28 | 1 | / | / | 59*
CCCN1C/C(=C/c2cccc([N+](=O)[O-])c2)C(=O)/C(=C/c2cccc([N+](=O)[O-])c2)C1 | -88* | 95* | 7 | / | 45 | 2
CCCNC(=O)N(C)C[C@@H]1Oc2ncc(C#CC3CC3)cc2C(=O)N([C@@H](C)CO)C[C@H]1C | / | / | / | -4 | 6 | /
O=C(C[C@@H]1C[C@@H]2c3cc(NC(=O)c4ccc5c(c4)OCO5)ccc3O[C@@H]2[C@@H](CO)O1)NCc1ccc(Oc2ccccc2)cc1 | / | / | / | ? | 68* | /
COc1ccc(S(=O)(=O)Nc2ccc3c(c2)C(=O)N([C@H](C)CO)C[C@H](C)[C@@H](CN(C)C)O3)cc1 | / | / | / | -5 | -18 | /
Cn1c2ccccc2c(=O)c2ccc(C#Cc3ccc(N)cc3)cc21 | -19 | 8 | 16 | -53 | / | 50*
C[C@@H]1CN([C@@H](C)CO)C(=O)c2cccc(NS(=O)(=O)c3ccc(F)cc3)c2O[C@@H]1CN(C)Cc1ccc2c(c1)OCO2 | / | / | / | 4 | -10 | /
Cc1cccc(N(C(=O)CNC(=O)c2ccco2)C(C(=O)NC2CCCCC2)c2cccnc2)c1 (stereo unspecified) | -3 | 0 | 12 | 2 | 20 | 11
CC(C)C(=O)Nc1ccc2c(c1)C(=O)N(C)[C@H]1CC[C@H](CC(=O)N[C@H](C)c3ccccc3)O[C@@H]1CO2 | / | / | / | -10 | 13 | /
Cc1ccc(Cl)cc1-n1ncc2c(NNC(=O)c3ccco3)ncnc21 | 6 | -11 | 63* | -7 | -2 | -2
CCCNC(=O)N1CC2(C1)CN(C(=O)c1cccnc1)[C@H](CO)c1[nH]c3cc(OC)ccc3c12 | / | / | / | 14 | 4 | /
O=C1CC2(CCN(C(=O)C(=O)c3c[nH]c4ccccc34)CC2)Oc2ccccc21 | -100* | 84* | 7 | / | 17 | -16
CCNC(=O)C[C@H]1CC[C@H]2[C@@H](COC[C@H](O)CN2C(=O)C2CCCC2)O1 | / | / | / | -3 | 5 | /
O=C1C2C3C=CC(CO)(O3)C2C(=O)N1c1ccccc1-c1ccccc1 (stereo unspecified) | -31 | 76* | 1 | / | / | -9
SMILES | KKLEB tox | CF NFkB block | TWEAK Fn14 block | EWS-Fli inh | LGR2 inh | TROY signal inh
COc1ccc(/C=C/C(=O)Nc2ccccc2C(=O)O)cc1 | -8 | -10 | 87* | -7 | 59* | 54*
COc1ccc(CN2C3CCCC2CC(NC(=O)Nc2ccccc2C)C3)cc1 (stereo unspecified) | 10 | -20 | 62* | / | / | 13
O=C(O)c1ccc(N/N=C/c2cc3cc4c(cc3nc2Cl)OCCO4)cc1 | -38 | 30 | 30 | 44 | 60* | -16
CN(C)S(=O)(=O)c1cccc(-c2nn(-c3ccccc3)cc2/C=C2\SC(=S)NC2=O)c1 | -17 | 53* | 64* | -1 | 16 | 67*
O=C(O)c1ccc(NCc2nc3ccccc3n2Cc2ccccc2)cc1 | -8 | 2 | -9 | 5 | 1 | -2
CCN(CC)CCn1c(-c2ccc(C)cc2)nc(=S)c2c1CC(C)(C)OC2 | -2 | 3 | 7 | -7 | 1 | 18
COc1ccc(C(=O)Nc2sc3c(c2C#N)CCN(C(C)=O)C3)cc1 | -9 | -5 | -12 | 32 | -22 | -24
CSc1ncccc1C(=O)OCC(=O)Nc1ccc2c(c1)OCO2 | 8 | 0 | -16 | 13 | 7 | -26
CCN1[C@@H]2Cn3c(ccc(-c4ccc(OC)cc4)c3=O)[C@H]1[C@@H](C(=O)NCC1CC1)[C@@H]2CO | / | / | / | 8 | -15 | /
S=c1sc2c(N3CCN(Cc4ccccc4)CC3)ncnc2n1-c1ccccc1 | 3 | -15 | 58* | / | / | 56*
O=C(C#Cc1ccccc1)c1ccc([N+](=O)[O-])cc1 | -4 | 20 | 8 | / | / | 36
Cc1ccc(/C=N/NC(=O)c2n[nH]c3c2CCCC3)cc1 | -11 | 49 | -9 | 40 | -21 | -18
Cn1c(=O)n(CCc2ccccc2)c(=O)c2c1nc1n2CCCN1Cc1ccccc1 | -2 | -4 | 52* | / | 16 | 29
CC1=NNC(=O)/C1=C\c1cn(-c2ccccc2)nc1-c1ccc(F)cc1 | -83* | 91* | 100* | / | / | 75*
Cc1sc2ncnc(N3CCC(C(=O)N(C)CC(=O)Nc4cccc(F)c4)CC3)c2c1C | -8 | 40 | 65* | 10 | ? | 41
Cn1nc([N+](=O)[O-])nc1Sc1nnc(-c2ccccc2)o1 | -13 | 28 | 69* | / | 21 | -5
COc1cccc2c1C(=O)c1c(O)c3c(c(O)c1C2=O)C[C@@](O)(C(=O)CO)C[C@@H]3OC1CC(N)C(O)C(C)O1 (stereo partly specified) | -28 | 10 | 76* | 10 | / | -18
C#Cc1cccc(Nc2nc(NCc3ccccc3OC)nc3ccsc23)c1 | -31 | 39 | 74* | 2 | 18 | 40
Fc1c(F)c(C(F)(F)F)c(F)c(F)c1N/N=C\c1cccs1 | -17 | 26 | 60* | / | / | 40
O=C(C[C@H]1CC[C@H](NC(=O)c2ccncc2)[C@@H](CO)O1)Nc1ccc(-c2ccccc2)cc1 | / | / | / | 18 | 4 | /
